Records with an inconclusive call do not appear. Where a call stands in place of a potency, no number is given. The source made the active and inactive calls. Calls follow the shape of the dose curve; as a rule, active = well fitted activation curve with a large enough effect in the repeat runs; inconclusive = weak or mixed curves; inactive = no such curve, though single readings can be large or run the other way.
These molecules were tested against Nuclear receptor subfamily 1 group I member 2 (Homo sapiens) (UniProt O75469) (assay: CYP3A4 induction through human pregnane X receptor (PXR) by small molecules, qHTS assay (AID 1346984; also: nearly all actives have a fitted effect of over 40% in size)). Settings: DPX-2 HepG2 PXR, CYP3A4-luciferin luminescence, 24 h; series mostly up to 46.1 µM.
Description: National Center for Advancing Translational Sciences [NCATS]
NIH Chemical Genomics Center [NCGC]
U.S. Environmental Protection Agency [EPA]
National Institutes of Environmental Health Sciences [NIEHS]
National Toxicology Program [NTP]
The Pregnane X receptor (PXR), a ligand activated nuclear receptor plays a critical role in the regulation of genes involved in drug metabolism and transporters. Activation of PXR is responsible for unwanted adverse drug reactions. PXR binds xenobiotics and when compounds interact with PXR enhances the expression of CYP3A genes. Identifying the compounds with the potential for PXR activation and CYP3A4 induction can be of importance in improving the efficacy of drugs with less toxicity and avoiding drug-drug interactions.
DPX-2 (Puracyp, Inc.) cell lines, used for screening against human PXR activation has HepG2 cells co-transfected with a PXR response element and a luciferase construct containing CYP3A4 promoter. Increase in luciferase activity can be used to identify the compounds that cause the induction of CYP3A4.
DPX-2 cells were dispensed at 2,000 cells per well in 5uL of assay medium into white, solid-bottom 1536-well plates using a Multidrop Combi dispenser (Thermo Scientific). The assay plates were incubated at 37C for 5hr before transferring 23nL of test compounds dissolved in DMSO and positive control via Pintool station (Wako). The assay plates were incubated at 37C for 24hr. After 24hr compound treatment, 1uL of 3uM (final concentration) P450 substrate (P450-Glo CYP3A4 screening system with Luciferin-IPA, Promega) was added by a Flying Reagent Dispenser (FRD, Aurora Discovery). The assay plates were incubated for 3hr at 37C. Then 5ul One-Glo assay reagent (Promega) was added to each plate by an FRD and following 30 min incubation at room temperature, luciferase activity was quantified on a ViewLux plate reader (Perkin Elmer).
Potency is read from the fitted curve at half-maximal effect.

| SMILES | Potency |
| --- | --- |
| CC(C)(C)CC(C)(C)c1ccc(O)c(-n2nc3ccccc3n2)c1 | inactive |
| COc1cc(O)c(C(=O)c2ccccc2)cc1S(=O)(=O)O | inactive |
| C[C@]12C[C@H](O)[C@H]3[C@@H](CCC4=CC(=O)CC[C@@]43C)[C@@H]1CC[C@@H]2C(=O)CO | inactive |
| NC(=O)N/N=C/c1ccc([N+](=O)[O-])o1 | inactive |
| Cc1c(N(C)CS(=O)(=O)O)c(=O)n(-c2ccccc2)n1C | inactive |
| C/C=C/c1ccc(O)c(OC)c1 | inactive |
| CCN(CC)CCOC(=O)c1ccc(N)cc1 | inactive |
| COc1ccc(O)cc1 | inactive |
| COc1ccccc1O | inactive |
| COC(=O)c1ccc(O)cc1 | inactive |
| CC1(C)O[C@@H]2[C@@H](CO[C@@]3(COS(N)(=O)=O)OC(C)(C)O[C@@H]23)O1 | inactive |
| OC[C@@H](O)[C@@H](O)[C@H](O)[C@H](O)CO | inactive |
| O=C(OCc1ccccc1)c1ccccc1 | inactive |
| CCCCNC(=O)NS(=O)(=O)c1ccc(N)cc1 | inactive |
| CCCCCCCCCCCCCCCCCC(=O)OCC(O)CO (stereo not given) | inactive |
| Oc1cccc(O)c1 | inactive |
| CCCCC/C(C=O)=C\c1ccccc1 | inactive |
| C#C[C@]1(O)CC[C@H]2[C@@H]3CCC4=CC(=O)CC[C@@H]4[C@H]3CC[C@@]21CC | inactive |
| NC(N)=NC(N)=NCCc1ccccc1 | inactive |
| NC(=O)c1ccc([N+](=O)[O-])cc1Cl | inactive |
| O=C(O)Cc1cccc2ccccc12 | inactive |
| Cc1ccc(O)c(-n2nc3ccccc3n2)c1 | inactive |
| CC(O)COc1ccccc1 (stereo not given) | inactive |
| CCCCCCCC(=O)OCC(O)CO (stereo not given) | inactive |
| CC1=NN(c2ccccc2)C(=O)C1 | 25.1 µM (active) |
| N[C@@H](Cc1c[nH]c2ccc(O)cc12)C(=O)O | 4.47 µM (active) |
| CCN1CCCC1=O | inactive |
| CCCCCCCCOc1ccc(C(=O)c2ccccc2)c(O)c1 | inactive |
| O=c1cc[nH]c(=O)[nH]1 | inactive |
| CCCCCCCCCCCCCC(=O)OC(C)C | inactive |

Reference: PubChem BioAssay (Tox21)
